# According to article PMC7862700, “An all-to-all approach to the identification of sequence-specific readers for epigenetic DNA modifications on cytosine”:
# Tests used:
# Assay in all cases: DAPPL (digital affinity profiling via proximity ligation, sequencing); 10 mM Tris-HCl pH 7.5, 50 mM NaCl, 1 mM DTT, 4% glycerol, room temperature, 30 min; GST-TFs on glutathione beads, 16-mer random dsDNA library, 0.1% formaldehyde crosslink after washing; high values mean tight binding
# Conditions in all cases: protein: recombinant; tags: N-terminal GST; dsDNA, one strand shown
# FLI1 = molecular target: T1, FLI1 (Homo sapiens, UniProt Q01543 1-452)
# T1 sequence: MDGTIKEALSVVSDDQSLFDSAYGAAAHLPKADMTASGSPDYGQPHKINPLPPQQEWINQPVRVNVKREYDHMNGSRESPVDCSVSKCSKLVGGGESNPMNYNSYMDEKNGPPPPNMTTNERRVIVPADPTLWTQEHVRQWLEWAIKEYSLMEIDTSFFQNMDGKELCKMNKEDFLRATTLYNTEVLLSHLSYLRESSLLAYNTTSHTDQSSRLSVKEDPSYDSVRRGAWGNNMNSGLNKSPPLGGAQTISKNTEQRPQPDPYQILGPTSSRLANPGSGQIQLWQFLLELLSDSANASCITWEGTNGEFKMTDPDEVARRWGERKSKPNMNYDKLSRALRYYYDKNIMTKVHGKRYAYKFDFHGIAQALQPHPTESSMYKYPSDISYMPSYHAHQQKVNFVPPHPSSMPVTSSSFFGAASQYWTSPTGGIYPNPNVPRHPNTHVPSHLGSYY
# How it was run: (§1)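 Human transcription factors were made in yeast as GST fusions, captured on glutathione beads and barcoded with DNA. With a tag-only sample included, the pool was incubated with 200 nmole of a random double-stranded 16-mer DNA library in Tris/NaCl/DTT/glycerol buffer at room temperature for 30 min, then crosslinked with 0.1% formaldehyde after washing, ligated by proximity, amplified and sequenced. For binding signal, each hexamer's read frequency for a factor is divided by its frequency for the tag-only sample.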
# ELK1 = molecular target: T2, ELK1 (Homo sapiens, UniProt P19419 1-428)
# T2 sequence: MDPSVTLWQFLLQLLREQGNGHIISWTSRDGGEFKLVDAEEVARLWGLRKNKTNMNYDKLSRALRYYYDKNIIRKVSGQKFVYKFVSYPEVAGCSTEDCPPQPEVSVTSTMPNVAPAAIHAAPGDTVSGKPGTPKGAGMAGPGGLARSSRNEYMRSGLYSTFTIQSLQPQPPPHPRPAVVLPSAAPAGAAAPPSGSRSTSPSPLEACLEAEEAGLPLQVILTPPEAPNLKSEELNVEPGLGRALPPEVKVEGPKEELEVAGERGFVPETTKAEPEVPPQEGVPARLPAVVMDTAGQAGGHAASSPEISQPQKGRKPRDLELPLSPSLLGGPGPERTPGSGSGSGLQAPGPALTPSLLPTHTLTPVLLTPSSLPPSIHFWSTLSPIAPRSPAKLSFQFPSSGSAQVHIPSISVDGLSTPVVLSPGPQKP
# How it was run: as §1
# GABPA = molecular target: T3, GABPA (Homo sapiens, UniProt Q06546 1-454)
# T3 sequence: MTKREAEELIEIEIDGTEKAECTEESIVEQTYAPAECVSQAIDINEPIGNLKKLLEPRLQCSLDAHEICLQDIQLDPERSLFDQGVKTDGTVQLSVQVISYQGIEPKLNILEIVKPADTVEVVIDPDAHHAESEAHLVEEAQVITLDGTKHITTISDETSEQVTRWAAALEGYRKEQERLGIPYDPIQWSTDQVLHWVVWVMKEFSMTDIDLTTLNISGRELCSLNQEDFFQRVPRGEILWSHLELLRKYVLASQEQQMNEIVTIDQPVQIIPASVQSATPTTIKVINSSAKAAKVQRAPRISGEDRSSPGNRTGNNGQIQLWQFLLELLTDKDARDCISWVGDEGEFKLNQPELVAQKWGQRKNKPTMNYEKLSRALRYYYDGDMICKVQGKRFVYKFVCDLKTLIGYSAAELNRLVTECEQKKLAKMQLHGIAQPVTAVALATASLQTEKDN
# How it was run: as §1
# ERG = molecular target: T4, ERG (Homo sapiens, UniProt P11308 1-479)
# T4 sequence: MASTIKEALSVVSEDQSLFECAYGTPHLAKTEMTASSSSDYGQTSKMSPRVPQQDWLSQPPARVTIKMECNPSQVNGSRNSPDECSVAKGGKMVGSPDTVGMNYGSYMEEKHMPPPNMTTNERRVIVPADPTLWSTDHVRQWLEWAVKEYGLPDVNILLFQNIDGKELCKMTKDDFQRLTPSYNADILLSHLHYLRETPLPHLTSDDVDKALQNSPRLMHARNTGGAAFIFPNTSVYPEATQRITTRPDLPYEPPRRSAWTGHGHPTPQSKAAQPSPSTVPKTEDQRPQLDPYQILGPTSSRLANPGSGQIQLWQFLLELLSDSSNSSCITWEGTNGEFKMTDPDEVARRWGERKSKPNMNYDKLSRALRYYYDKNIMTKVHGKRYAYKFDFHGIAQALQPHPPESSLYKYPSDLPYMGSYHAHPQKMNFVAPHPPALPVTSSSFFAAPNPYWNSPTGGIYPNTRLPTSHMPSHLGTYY
# How it was run: as §1
# ELF1 = ELF1 (Homo sapiens, UniProt P32519 1-619)
# Sequence of ELF1 (P32519 whole entry): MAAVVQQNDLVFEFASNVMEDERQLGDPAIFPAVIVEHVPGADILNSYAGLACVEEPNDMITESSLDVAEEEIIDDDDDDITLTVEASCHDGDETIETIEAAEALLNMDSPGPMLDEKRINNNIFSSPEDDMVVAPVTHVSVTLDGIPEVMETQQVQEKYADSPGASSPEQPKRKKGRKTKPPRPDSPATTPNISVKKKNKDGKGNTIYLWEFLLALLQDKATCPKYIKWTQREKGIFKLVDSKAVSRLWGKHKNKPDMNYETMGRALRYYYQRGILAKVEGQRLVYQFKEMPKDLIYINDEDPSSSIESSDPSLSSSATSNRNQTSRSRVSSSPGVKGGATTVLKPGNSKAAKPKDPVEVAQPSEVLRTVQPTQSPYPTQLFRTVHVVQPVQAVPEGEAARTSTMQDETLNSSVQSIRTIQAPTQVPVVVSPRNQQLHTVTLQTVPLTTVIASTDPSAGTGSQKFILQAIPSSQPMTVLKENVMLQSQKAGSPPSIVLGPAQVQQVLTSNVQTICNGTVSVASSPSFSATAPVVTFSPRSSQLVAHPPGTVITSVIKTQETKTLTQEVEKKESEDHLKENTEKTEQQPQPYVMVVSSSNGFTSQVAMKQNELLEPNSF
# How it was run: as §1
# EHF = molecular target: T5, EHF (Homo sapiens, UniProt Q9NZC4 1-300)
# T5 sequence: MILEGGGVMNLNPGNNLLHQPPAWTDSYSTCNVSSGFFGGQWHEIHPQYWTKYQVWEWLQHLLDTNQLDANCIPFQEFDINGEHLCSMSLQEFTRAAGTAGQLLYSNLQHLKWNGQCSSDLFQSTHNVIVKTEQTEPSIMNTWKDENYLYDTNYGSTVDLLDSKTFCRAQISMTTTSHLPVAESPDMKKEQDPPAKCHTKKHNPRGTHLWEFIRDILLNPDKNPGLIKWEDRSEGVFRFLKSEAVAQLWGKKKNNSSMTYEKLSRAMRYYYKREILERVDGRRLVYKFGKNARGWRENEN
# How it was run: as §1
# SPI1 = SPI1 (Homo sapiens, UniProt P17947 1-270)
# How it was run: as §1
# SPIB = SPIB (Homo sapiens, UniProt Q01892 1-262)
# Sequence of SPIB (Q01892 whole entry): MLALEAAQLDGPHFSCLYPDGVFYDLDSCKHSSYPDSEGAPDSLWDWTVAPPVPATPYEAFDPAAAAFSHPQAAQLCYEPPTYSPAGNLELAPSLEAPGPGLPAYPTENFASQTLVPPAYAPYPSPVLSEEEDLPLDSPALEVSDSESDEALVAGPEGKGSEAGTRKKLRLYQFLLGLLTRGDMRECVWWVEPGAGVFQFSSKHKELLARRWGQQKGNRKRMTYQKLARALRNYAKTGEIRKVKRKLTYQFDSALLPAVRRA
# How it was run: as §1
# ELK3 = molecular target: T6, ELK3 (Homo sapiens, UniProt P41970 1-407)
# T6 sequence: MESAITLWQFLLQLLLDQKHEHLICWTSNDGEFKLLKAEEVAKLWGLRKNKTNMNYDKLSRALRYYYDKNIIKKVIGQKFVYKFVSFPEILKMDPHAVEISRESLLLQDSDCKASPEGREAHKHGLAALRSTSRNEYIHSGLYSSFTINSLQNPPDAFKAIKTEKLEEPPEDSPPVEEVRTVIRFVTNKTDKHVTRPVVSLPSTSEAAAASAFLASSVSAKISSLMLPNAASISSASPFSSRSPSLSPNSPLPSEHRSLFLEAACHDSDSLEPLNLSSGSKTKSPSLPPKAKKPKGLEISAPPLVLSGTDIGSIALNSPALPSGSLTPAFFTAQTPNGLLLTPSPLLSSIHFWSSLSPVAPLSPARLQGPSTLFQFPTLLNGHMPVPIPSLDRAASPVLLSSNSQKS
# How it was run: as §1
# FEV = molecular target: T7, FEV (Homo sapiens, UniProt Q99581 1-238)
# T7 sequence: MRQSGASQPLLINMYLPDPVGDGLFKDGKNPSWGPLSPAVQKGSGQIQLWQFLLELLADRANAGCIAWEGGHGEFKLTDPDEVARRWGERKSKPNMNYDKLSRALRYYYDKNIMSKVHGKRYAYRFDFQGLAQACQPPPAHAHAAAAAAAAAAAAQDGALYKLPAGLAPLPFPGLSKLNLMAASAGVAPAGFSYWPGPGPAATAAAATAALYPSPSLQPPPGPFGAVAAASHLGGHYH
# How it was run: as §1
# ETV5 = ETV5 (Homo sapiens, UniProt P41161 1-510)
# Sequence of ETV5 (P41161 whole entry): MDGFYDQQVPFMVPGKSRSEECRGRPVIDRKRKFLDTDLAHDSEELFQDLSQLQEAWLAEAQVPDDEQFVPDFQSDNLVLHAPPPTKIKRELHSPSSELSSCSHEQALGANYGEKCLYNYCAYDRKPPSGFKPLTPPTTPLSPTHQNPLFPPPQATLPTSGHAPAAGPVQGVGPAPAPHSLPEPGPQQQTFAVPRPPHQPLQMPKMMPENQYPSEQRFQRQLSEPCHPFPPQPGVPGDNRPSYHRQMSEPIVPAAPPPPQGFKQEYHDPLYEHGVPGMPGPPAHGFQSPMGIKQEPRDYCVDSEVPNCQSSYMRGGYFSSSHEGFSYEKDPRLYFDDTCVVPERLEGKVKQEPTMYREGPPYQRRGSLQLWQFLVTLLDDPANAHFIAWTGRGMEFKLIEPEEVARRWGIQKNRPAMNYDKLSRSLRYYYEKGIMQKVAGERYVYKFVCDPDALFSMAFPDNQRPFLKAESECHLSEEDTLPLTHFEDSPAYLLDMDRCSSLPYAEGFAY
# How it was run: as §1
# SPIC = molecular target: T8, SPIC (Homo sapiens, UniProt Q8N5J4 1-248)
# T8 sequence: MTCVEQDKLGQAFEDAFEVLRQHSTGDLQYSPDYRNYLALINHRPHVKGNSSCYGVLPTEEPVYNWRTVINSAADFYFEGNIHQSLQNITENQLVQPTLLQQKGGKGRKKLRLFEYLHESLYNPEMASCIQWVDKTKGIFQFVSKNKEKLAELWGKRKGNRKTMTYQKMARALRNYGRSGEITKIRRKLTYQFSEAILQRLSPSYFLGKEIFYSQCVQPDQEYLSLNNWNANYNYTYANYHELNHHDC
# How it was run: as §1
# ELF4 = ELF4 (Homo sapiens, UniProt Q99607 1-663)
# Sequence of ELF4 (Q99607 whole entry): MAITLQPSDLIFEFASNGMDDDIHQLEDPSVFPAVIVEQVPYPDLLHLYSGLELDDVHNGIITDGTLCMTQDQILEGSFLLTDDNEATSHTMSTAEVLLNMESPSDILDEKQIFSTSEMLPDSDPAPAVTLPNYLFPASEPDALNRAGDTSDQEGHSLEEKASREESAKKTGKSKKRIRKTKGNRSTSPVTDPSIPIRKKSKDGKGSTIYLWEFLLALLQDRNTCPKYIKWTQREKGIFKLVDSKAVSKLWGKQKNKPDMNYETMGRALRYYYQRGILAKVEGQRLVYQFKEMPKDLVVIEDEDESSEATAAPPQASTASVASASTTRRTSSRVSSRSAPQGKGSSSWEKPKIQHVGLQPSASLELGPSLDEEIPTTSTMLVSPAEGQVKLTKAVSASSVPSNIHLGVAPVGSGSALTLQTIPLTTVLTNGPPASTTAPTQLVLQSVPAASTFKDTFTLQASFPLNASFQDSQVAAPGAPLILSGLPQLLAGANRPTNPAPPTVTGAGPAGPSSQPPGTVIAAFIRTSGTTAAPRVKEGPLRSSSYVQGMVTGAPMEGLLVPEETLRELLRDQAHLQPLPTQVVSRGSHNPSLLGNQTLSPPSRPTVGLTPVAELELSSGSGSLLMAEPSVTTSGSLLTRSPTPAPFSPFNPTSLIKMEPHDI
# How it was run: as §1
# ELK4 = molecular target: T9, ELK4 (Homo sapiens, UniProt P28324-2 1-405)
# T9 sequence: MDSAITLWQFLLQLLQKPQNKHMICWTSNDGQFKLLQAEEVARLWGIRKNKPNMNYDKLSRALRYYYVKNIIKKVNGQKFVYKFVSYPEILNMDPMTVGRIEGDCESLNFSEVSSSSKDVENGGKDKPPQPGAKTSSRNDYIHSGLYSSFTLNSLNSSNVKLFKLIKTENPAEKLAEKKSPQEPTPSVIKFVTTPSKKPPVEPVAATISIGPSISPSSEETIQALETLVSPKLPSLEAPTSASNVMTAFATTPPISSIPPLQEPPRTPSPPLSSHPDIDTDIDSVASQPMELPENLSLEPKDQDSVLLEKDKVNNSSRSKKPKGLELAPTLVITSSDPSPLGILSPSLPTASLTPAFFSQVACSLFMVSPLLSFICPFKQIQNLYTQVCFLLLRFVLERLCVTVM
# How it was run: as §1
# ETV2 = molecular target: T10, ETV2 (Homo sapiens, UniProt O00321 1-342)
# T10 sequence: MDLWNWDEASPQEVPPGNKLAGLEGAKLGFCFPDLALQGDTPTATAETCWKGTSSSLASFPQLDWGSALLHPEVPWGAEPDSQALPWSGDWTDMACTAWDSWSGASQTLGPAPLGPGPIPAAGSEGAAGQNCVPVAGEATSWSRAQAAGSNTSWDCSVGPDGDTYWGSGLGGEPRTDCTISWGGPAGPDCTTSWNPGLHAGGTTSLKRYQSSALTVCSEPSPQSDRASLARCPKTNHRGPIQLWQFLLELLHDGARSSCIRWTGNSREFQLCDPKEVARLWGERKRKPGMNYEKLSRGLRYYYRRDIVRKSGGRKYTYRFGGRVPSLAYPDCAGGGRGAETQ
# How it was run: as §1
# ELF3 = molecular target: T11, ELF3 (Homo sapiens, UniProt P78545 1-371)
# T11 sequence: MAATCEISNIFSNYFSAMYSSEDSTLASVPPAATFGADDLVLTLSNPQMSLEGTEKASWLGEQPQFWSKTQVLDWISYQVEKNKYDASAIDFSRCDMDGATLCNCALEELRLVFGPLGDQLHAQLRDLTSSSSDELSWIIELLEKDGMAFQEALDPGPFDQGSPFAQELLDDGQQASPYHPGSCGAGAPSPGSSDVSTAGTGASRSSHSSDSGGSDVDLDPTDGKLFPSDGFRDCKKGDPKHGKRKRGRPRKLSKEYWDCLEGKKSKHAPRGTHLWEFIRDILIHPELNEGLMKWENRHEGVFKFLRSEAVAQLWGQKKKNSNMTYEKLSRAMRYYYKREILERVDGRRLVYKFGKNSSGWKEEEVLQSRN
# How it was run: as §1
# CRX = CRX (Homo sapiens, UniProt O43186 1-299)
# Sequence of CRX (O43186 whole entry): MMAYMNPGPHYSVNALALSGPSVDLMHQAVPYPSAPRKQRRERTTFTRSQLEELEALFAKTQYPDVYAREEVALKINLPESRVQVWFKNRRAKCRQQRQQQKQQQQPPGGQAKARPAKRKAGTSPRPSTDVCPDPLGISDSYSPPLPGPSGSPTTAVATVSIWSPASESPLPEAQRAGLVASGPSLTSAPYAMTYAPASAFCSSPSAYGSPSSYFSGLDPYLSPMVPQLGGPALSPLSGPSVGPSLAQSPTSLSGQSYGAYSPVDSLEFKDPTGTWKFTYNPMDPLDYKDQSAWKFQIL
# How it was run: as §1
# ETV1 = ETV1 (Homo sapiens, UniProt P50549 1-477)
# Sequence of ETV1 (P50549 whole entry): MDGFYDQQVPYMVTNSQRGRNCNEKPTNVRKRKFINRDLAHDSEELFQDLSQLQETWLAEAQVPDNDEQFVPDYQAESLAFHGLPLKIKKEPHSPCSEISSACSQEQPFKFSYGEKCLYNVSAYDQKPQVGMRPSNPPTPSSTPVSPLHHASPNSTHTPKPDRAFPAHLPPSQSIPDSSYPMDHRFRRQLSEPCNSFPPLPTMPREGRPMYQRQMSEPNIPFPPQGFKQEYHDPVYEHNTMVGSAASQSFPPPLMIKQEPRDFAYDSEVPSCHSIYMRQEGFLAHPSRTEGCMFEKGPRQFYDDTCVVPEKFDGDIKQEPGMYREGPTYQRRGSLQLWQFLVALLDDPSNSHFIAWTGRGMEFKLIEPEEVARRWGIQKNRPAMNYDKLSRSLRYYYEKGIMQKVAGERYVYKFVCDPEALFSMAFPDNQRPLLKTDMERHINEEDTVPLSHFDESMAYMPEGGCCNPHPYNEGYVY
# How it was run: as §1
sequence,measurement,setting,value
TTGTTG,binding signal,FLI1,"1.03 fold enrichment (6-mer frequency, TF over GST control)"
same,binding signal,ELK1,"1.12 fold enrichment (6-mer frequency, TF over GST control)"
same,binding signal,GABPA,"1.07 fold enrichment (6-mer frequency, TF over GST control)"
same,binding signal,ERG,"1.1 fold enrichment (6-mer frequency, TF over GST control)"
same,binding signal,ELF1,"1.14 fold enrichment (6-mer frequency, TF over GST control)"
same,binding signal,EHF,"1.12 fold enrichment (6-mer frequency, TF over GST control)"
same,binding signal,SPI1,"1.15 fold enrichment (6-mer frequency, TF over GST control)"
same,binding signal,SPIB,"1.05 fold enrichment (6-mer frequency, TF over GST control)"
same,binding signal,ELK3,"1.12 fold enrichment (6-mer frequency, TF over GST control)"
same,binding signal,FEV,"1.01 fold enrichment (6-mer frequency, TF over GST control)"
same,binding signal,ETV5,"1.08 fold enrichment (6-mer frequency, TF over GST control)"
same,binding signal,SPIC,"1.19 fold enrichment (6-mer frequency, TF over GST control)"
same,binding signal,ELF4,"1.21 fold enrichment (6-mer frequency, TF over GST control)"
same,binding signal,ELK4,"1.19 fold enrichment (6-mer frequency, TF over GST control)"
same,binding signal,ETV2,"1.09 fold enrichment (6-mer frequency, TF over GST control)"
same,binding signal,ELF3,"1.15 fold enrichment (6-mer frequency, TF over GST control)"
same,binding signal,CRX,"1.09 fold enrichment (6-mer frequency, TF over GST control)"
same,binding signal,ETV1,"1.21 fold enrichment (6-mer frequency, TF over GST control)"
